High-throughput results from PubChem BioAssay.
Rows were chosen to be rich in hits. Some 2.4% of all compounds tested hit in one or more screens of this group.
Pol kappa inh-1: blocks human DNA polymerase kappa activity. 400,000 tested, 0.53% active. AID 588579. purified Pol kappa, fluorescent DNA synthesis assay, 10 min. Potency, µM (titrated, usually from 107 µM), for the others: at the top dose activity, negative = inhibition, actives largely listed as inhibitors. Q9UBT6; note: % is set by controls: 0 for no effect and ±100 for the full control effect
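10 nM Pol kappa preincubated 15 min at room temperature with compounds, then reaction started with substrate at 50 nM final. Fluorescence read kinetically at 0 and 10 min; buffer-only wells served as negative control.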
GLS inhibitor: glutaminase GLS (human) inhibition | 410,000 tested, 0.21% active | GLS enzymatic activity, qHTS titration | O94925 | Potency, µM (top dose mostly 45.5 µM), inactives show top-dose activity change, negative = inhibition, usual class: inhibitors; note: % is set by controls: 0 for no effect and ±100 for the full control effect
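Read-out is an Amplex red fluorescence increase coupled through glutamate oxidase and HRP, measured before and after 30 min room-temperature incubation. hKGA is in 45 mM KH2PO4 (pH 8.2) with 0.02% Tween-20; glutamine added as 1mM solution.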
Pol iota inh: blocks human DNA polymerase iota activity; Q9UNA4; Pol iota fluorescent replication assay, 10 min; Potency, µM (titrated, usually from 115 µM), inactives show top-dose activity, negative = inhibition, most hits filed as inhibitors; 390,000 tested, 1% active
Target sequence (Q9UNA4 whole entry, looked up): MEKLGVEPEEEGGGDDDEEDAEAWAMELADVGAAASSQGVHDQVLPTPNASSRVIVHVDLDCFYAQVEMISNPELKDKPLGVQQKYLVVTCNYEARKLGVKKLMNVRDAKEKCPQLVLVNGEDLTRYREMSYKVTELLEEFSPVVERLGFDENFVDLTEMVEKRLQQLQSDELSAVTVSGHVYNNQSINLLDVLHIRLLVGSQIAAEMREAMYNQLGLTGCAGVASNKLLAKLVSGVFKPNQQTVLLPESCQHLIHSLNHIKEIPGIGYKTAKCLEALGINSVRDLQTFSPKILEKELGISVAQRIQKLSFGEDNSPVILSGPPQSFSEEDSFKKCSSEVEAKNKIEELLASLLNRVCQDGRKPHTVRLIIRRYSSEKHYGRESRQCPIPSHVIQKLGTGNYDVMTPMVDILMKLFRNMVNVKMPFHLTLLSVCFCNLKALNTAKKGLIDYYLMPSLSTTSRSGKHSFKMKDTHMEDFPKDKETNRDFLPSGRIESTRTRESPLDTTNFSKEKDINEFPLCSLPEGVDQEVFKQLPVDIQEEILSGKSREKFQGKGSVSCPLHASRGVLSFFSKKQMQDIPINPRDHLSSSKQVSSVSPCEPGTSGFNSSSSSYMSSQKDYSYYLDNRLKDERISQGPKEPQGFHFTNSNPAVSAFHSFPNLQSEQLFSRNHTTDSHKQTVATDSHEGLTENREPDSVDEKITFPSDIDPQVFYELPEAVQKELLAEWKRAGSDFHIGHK
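Pol iota at 10 nM preincubated 15 min with compounds at room temperature; reaction started with fluorescent substrate, 50 nM final. Fluorescence read kinetically at 0 and 10 min; buffer-only wells as negative control.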
Pol eta inh-1: DNA polymerase eta (human) inhibition | recombinant Pol eta, fluorescent DNA replication assay | 390,000 tested, 1.2% active | Q9Y253 | Potency, µM (series often up to 114 µM), inactives show at the top dose activity change, negative = inhibition, actives largely listed as inhibitors | AID 588591; note: % is set by controls: 0 for no effect and ±100 for the full control effect
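Fluorescent replication assay: 50 nM final substrate added after a 15 min room-temperature compound preincubation with 10 nM enzyme. Signal taken at 0 min and again at 10 min.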
POLB inh: inhibitors of human DNA polymerase beta; Potency, µM (top dose mostly 114 µM), without a hit: at the highest dose activity change, negative = inhibition, most hits filed as inhibitors; 340,000 tested, 1.3% active; AID 485314; Pol beta primer extension/strand displacement, fluorescence kinetic; P06746; note: % is set by controls: 0 for no effect and ±100 for the full control effect
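Pol beta (10 nM) and compounds were preincubated 15 min at room temperature, then 50 nM substrate (final) started primer extension/strand displacement. Reads were taken at 0 and 10 min; concentration-response data were fitted to a four-parameter Hill equation.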
APE1 inh-1: blocks human APE1 abasic DNA cleavage | Potency, µM (titrated, usually from 65.8 µM), inactives show at the top dose activity change, negative = inhibition, usual class: inhibitors | 350,000 tested, 0.35% active | recombinant APE1, TAMRA/BHQ-2 abasic DNA cleavage fluorescence | AID 2517;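 note: plate controls were vehicle for no effect and reference inhibitor for full effect; nearly all actives have a fitted effect of over 55% in size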
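APE1 at 0.75 nM preincubated 15 min at room temperature with compound. Reaction then started with 50 nM double-stranded THF-abasic substrate labelled with TAMRA/BHQ-2, and 525/598 nm fluorescence read kinetically. Activity taken as third-minus-first read difference, normalized to DMSO and NSC13755 controls.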
APE1 dye cs: DNA dye displacement counter-screen activity | DNA fluorescent dye displacement counterscreen, fluorescence | shares compounds with APE1 inh-1 | AID 2564 | Potency, µM (titrated, usually from 28.5 µM), for inactives: top-dose activity change, negative = inhibition, actives largely listed as inhibitors | 480 tested, 7% active;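 note: loss of thiazole orange fluorescence as the dye is displaced from duplex DNA; 0% = ThO with dsDNA and no compound and -100% = ThO without dsDNA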
EndoIV counter: Endo IV (E. coli) inhibition counter-screen; E. coli Endo IV, fluorogenic AP-site DNA cleavage; 560 tested, 4% active; Potency, µM (top dose mostly 27.1 µM), for the others: at the highest dose activity change, negative = inhibition, actives largely listed as inhibitors; shares compounds with APE1 inh-1;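 note: plate controls were uninhibited enzyme wells for no effect and no enzyme buffer wells for full effect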
APE1 inh-2: confirmation of inhibitors of human APE1 endonuclease; 750 tested, 44% active; Potency, µM (doses to about 57.1 µM), for the others: at the top dose activity change, negative = inhibition, actives largely listed as inhibitors; shares compounds with APE1 inh-1; purified APE1, fluorogenic abasic-site DNA cleavage; AID 2572; note: % is set by controls: 0 for no effect and ±100 for the full control effect; nearly all actives have a fitted effect of over 30% in size
APE1 FP inh: APE1 (human) DNA binding inhibition, fluorescence polarization | AID 2573 | shares compounds with APE1 inh-1 | 480 tested, 7% active | APE1 binding to TAMRA-labelled double-stranded DNA, fluorescence polarization displacement | Potency, µM (highest dose often 28.5 µM), for inactives: top-dose activity, negative = inhibition, most hits filed as inhibitors; note: % is set by controls: 0 for no effect and ±100 for the full control effect
TbPGK inh: validation of Trypanosoma brucei phosphoglycerate kinase inhibitors; 500 tested, 79% active; shares compounds with Pol kappa inh-1; Potency, µM (top dose mostly 57.5 µM), for inactives: top-dose activity change, negative = inhibition, hits mostly inhibitors; TbPGK coupled GAPDH assay, Kinase-Glo luminescence; note: % is set by controls: 0 for no effect and ±100 for the full control effect; nearly all actives have a fitted effect of over 65% in size
Pol iota confirm: Human Pol iota inhibitor confirmatory assay; Pol iota primer extension, TAMRA/BHQ fluorescence; shares compounds with Pol kappa inh-1; AID 720496; Potency, µM, hits mostly inhibitors; 1,500 tested, 77% active
Pol kappa inh-2: Pol kappa (human) inhibition, cherry-pick confirmation. purified Pol-kappa, fluorescent strand-displacement substrate. 920 tested, 76% active. Potency, µM, hits mostly inhibitors. shares compounds with Pol eta inh-1
Pol eta inh-2: confirmation of human DNA polymerase eta inhibitors; shares compounds with Pol eta inh-1; 2,600 tested, 64% active; Pol eta primer extension, TAMRA/BHQ fluorescence, 10 min; Potency, µM, most hits filed as inhibitors
Numbers without * were called inactive. Calls come from the whole dose curve; as a rule, active = well fitted curve in the direction sought with a large enough effect; inconclusive = small, poorly fitted or top-dose-only effect, or another doubt; inactive = no such curve, though single readings can be large; an effect the other way counts as inactive or inconclusive. Potency is the fitted concentration of half-maximal effect.

For Cc1ccc(CNC(=O)CCNC(=O)c2ccco2)cc1 the results were Pol kappa inh-1 -2%, GLS inhibitor 1%, Pol iota inh 16%, Pol eta inh-1 -14%, POLB inh 90%, APE1 inh-1 inconclusive, APE1 dye cs -2%, EndoIV counter 0%, APE1 inh-2 inconclusive and APE1 FP inh -7%.
Screening COc1ccc2c(c1)c(=O)oc1cc(OCC(=O)N3CCc4ccccc4C3)ccc12 returned Pol kappa inh-1 inconclusive, GLS inhibitor -22%, Pol iota inh inconclusive, Pol eta inh-1 89µM*, POLB inh 11µM*, APE1 inh-1 10µM*, APE1 dye cs -3%, EndoIV counter inconclusive, APE1 inh-2 4µM*, APE1 FP inh -29%, TbPGK inh 3.3µM*, Pol iota confirm 34*, Pol kappa inh-2 8.4* and Pol eta inh-2 76*.
For N#C/C(=C/c1cccn1-c1cccc(C(=O)O)c1)c1ccc(Cl)cc1 the results were Pol kappa inh-1 inconclusive, GLS inhibitor 125%, Pol iota inh 20µM*, Pol eta inh-1 50µM*, POLB inh 8.9µM*, APE1 inh-1 11µM*, APE1 dye cs inconclusive, EndoIV counter -6%, APE1 inh-2 5µM*, APE1 FP inh 1%, Pol iota confirm 75*, Pol kappa inh-2 75* and Pol eta inh-2 inconclusive.
`O=C(O)COc1ccc(/C=N/NC(=O)Cc2ccc(Cl)cc2)cc1` gave Pol kappa inh-1 -12%, GLS inhibitor 9%, Pol iota inh -15%, Pol eta inh-1 2%, POLB inh -13% and APE1 inh-1 -3%.
Screening Cc1cccc(N(CC(=O)NCc2ccccc2)C(=O)CCC(=O)Nc2nccs2)c1 returned Pol kappa inh-1 -18%, GLS inhibitor 0%, Pol iota inh 7%, Pol eta inh-1 10%, POLB inh -11% and APE1 inh-1 -3%.
Screening CC(=O)NN1C(=O)/C(=C/c2ccc(Br)o2)SC1=S returned Pol kappa inh-1 7.9µM*, GLS inhibitor inconclusive, Pol iota inh 2.5µM*, Pol eta inh-1 4µM*, POLB inh inconclusive, APE1 inh-1 32µM*, APE1 dye cs -8%, EndoIV counter 4%, APE1 inh-2 inconclusive, APE1 FP inh 19% and Pol eta inh-2 inconclusive.
`NS(=O)(=O)c1ccc(N=Nc2ccc(=O)[nH]c2O)cc1` gave Pol kappa inh-1 inconclusive, GLS inhibitor 28%, Pol iota inh inconclusive, Pol eta inh-1 10µM*, POLB inh 6.3µM*, APE1 inh-1 16µM*, APE1 inh-2 inconclusive, TbPGK inh 5.2µM*, Pol iota confirm 38*, Pol kappa inh-2 15* and Pol eta inh-2 inconclusive.
`COc1ccc(NC(=O)Nc2cn(CC(C)C)c(=O)c3ccccc23)c(OC)c1` gave Pol kappa inh-1 -10%, GLS inhibitor 1%, Pol iota inh 35%, Pol eta inh-1 -11% and POLB inh 27%.
For O=c1c(-c2c(O)cc(O)c3c(=O)cc(-c4ccc(O)cc4)oc23)c(-c2ccc(O)cc2)oc2cc(O)cc(O)c12 the results were Pol kappa inh-1 35µM*, GLS inhibitor -21%, Pol iota inh 7.9µM*, Pol eta inh-1 3.5µM*, POLB inh 3.2µM*, APE1 inh-1 0.79µM*, APE1 dye cs 14µM*, EndoIV counter inconclusive, APE1 inh-2 2µM*, APE1 FP inh 0%, Pol iota confirm 42* and Pol eta inh-2 43*.
Screening COc1ccc(C(=O)C2CCCN(C(=O)c3cccnc3OC)C2)c(C)c1 (stereo unspecified) returned Pol kappa inh-1 6%, GLS inhibitor 0%, Pol iota inh 19%, Pol eta inh-1 -13%, POLB inh -1% and APE1 inh-1 2%.
`O=C(/C=C/Nc1ccccc1Br)c1ccccn1` gave Pol kappa inh-1 -5%, GLS inhibitor 10%, Pol iota inh 2%, Pol eta inh-1 -15%, POLB inh 5%, APE1 inh-1 -3% and TbPGK inh inconclusive.
Screening O=C1/C(=C/c2ccco2)SC(=S)N1CC1CCCO1 (stereo unspecified) returned Pol kappa inh-1 89µM*, GLS inhibitor 15%, Pol iota inh 22µM*, Pol eta inh-1 50µM*, POLB inh 13µM*, APE1 inh-1 10µM*, APE1 dye cs -7%, EndoIV counter -3%, APE1 inh-2 7.9µM*, APE1 FP inh -12%, Pol iota confirm inconclusive, Pol kappa inh-2 42* and Pol eta inh-2 67*.
`CSc1nc(C)c2c(n1)N(c1ccc(F)cc1)CC2` gave Pol kappa inh-1 -13%, GLS inhibitor 0%, Pol iota inh 14%, Pol eta inh-1 -17%, POLB inh 40% and APE1 inh-1 -4%.
